From PMC5540273 (PLoS ONE, 2017)

How the values were obtained:
Conditions in all cases: concentration: 1 μM,replicates: in singlicate; n = 1
[1] = system: T1, MEK5
T1 construct: gene MAP2K5

[2] = system: T2, MEK6
T2 construct: gene MAP2K6

[3] = system: MELK
[4] = system: MERTK
[5] = system: MET
[6] = system: T3, MINK
T3 construct: gene MINK1

[7] = system: MKK7
[8] = system: MKNK1
[9] = system: MKNK2
[10] = system: T4, MLCK
T4 construct: gene MYLK3

[11] = system: T5, MLK1
T5 construct: gene MAP3K9

[12] = system: MLK2
[13] = system: MLK3
[14] = system: MRCKA
[15] = system: T6, MRCKB
T6 construct: gene CDC42BPB

[16] = system: MST1R
[17] = system: T7, MST1
T7 construct: gene STK4

[18] = system: T8, MST2
T8 construct: gene STK3

[19] = system: T9, MST3
T9 construct: gene STK24

[20] = system: MST4
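Note: KINOMEscan kinase panel screen.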

SMILES | %Inh [1] | %Inh [2] | %Inh [3] | %Inh [4] | %Inh [5] | %Inh [6] | %Inh [7] | %Inh [8] | %Inh [9] | %Inh [10] | %Inh [11] | %Inh [12] | %Inh [13] | %Inh [14] | %Inh [15] | %Inh [16] | %Inh [17] | %Inh [18] | %Inh [19] | %Inh [20]
CCn1c(-c2nonc2N)nc2cncc(CNC3CCNCC3)c21.Cl [SB-747651] | 32% | 0% | 37% | 0% | 2% | 0% | 0% | 0% | 17% | 0% | 3% | 0% | 0% | 7% | 4% | 31% | 19% | 0% | 0% | 0%
Cc1cccc2c(-c3ccncc3)c(-c3ccc(F)cc3)nn12.Cl [GW461487] | 6% | 0% | 0% | 5% | 0% | 30% | 0% | 1% | 0% | 0% | 0% | 0% | 0% | 0% | 4% | 44% | 90.4% | 46% | 16% | 0%
Cl.Cl.NC[C@H](CC1CCCCC1)NC(=O)c1ccc(-c2ccnc3[nH]ccc23)s1 [GSK1581428] | 52% | 27% | 96.4% | 68% | 16% | 67% | 0% | 66% | 97.6% | 74% | 5% | 0% | 0% | 97.1% | 99.1% | 26% | 0% | 0% | 9% | 55%
CS(=O)(=O)c1cccc(CNc2nc(Nc3ccc4c(c3)[C@@H]3C[C@@H]4CNC3=O)ncc2C(F)(F)F)c1 | 94.5% | 5% | 5% | 98.6% | 93.8% | 90.3% | 9% | 0% | 97.6% | 15% | 99.8% | 84% | 98.1% | 0% | 0% | 0% | 0% | 18% | 15% | 0%
CC(=O)c1c(-c2ccncc2)[nH]c(-c2ccncc2)c1C [GW493036] | 2% | 0% | 0% | 0% | 11% | 29% | 0% | 14% | 46% | 0% | 4% | 0% | 0% | 20% | 3% | 42% | 11% | 8% | 0% | 0%
N#Cc1cccc(C(=O)NC2CCN(c3ccnc(Nc4ccc(F)cc4)n3)C2)c1 (centres unmarked) [GSK1379708] | 12% | 0% | 0% | 49% | 18% | 0% | 0% | 0% | 0% | 0% | 1% | 0% | 9% | 6% | 0% | 39% | 2% | 0% | 0% | 0%
COC(=O)c1cccc(NC(=O)NC2CCN(c3ccnc(Nc4cc(OC)c(OC)c(OC)c4)n3)C2)c1 (centres unmarked) [GSK1379767] | 98.8% | 4% | 0% | 40% | 19% | 3% | 21% | 12% | 32% | 12% | 33% | 0% | 34% | 14% | 0% | 39% | 6% | 2% | 0% | 0%
C[C@@H](Oc1cc(-n2cnc3cc(-c4cnn(C)c4)ccc32)sc1C(N)=O)c1ccccc1Cl [GSK580432] | 42% | 15% | 15% | 100% | 69% | 40% | 0% | 2% | 20% | 10% | 57% | 49% | 80% | 20% | 3% | 64% | 88% | 70% | 0% | 14%
Cn1ccc2ncnc(Oc3ccc(NC(=O)Nc4cccc(C(F)(F)F)c4)c(Cl)c3)c21 | 30% | 30% | 0% | 85% | 17% | 4% | 32% | 16% | 19% | 12% | 53% | 12% | 2% | 3% | 21% | 33% | 16% | 24% | 18% | 0%
CN1CCN(CCCNc2nccc(-c3c(-c4ccc(F)cc4)nn4cc(C(N)=O)ccc34)n2)CC1 [GW622475] | 42% | 0% | 91.9% | 49% | 32% | 71% | 0% | 10% | 0% | 0% | 0% | 16% | 12% | 11% | 0% | 36% | 28% | 15% | 33% | 0%
CC(=O)Nc1ccc(-c2cc3ncnc(SCC(=O)O)c3s2)cc1 | 17% | 20% | 0% | 0% | 0% | 25% | 0% | 0% | 0% | 40% | 0% | 18% | 0% | 0% | 0% | 25% | 2% | 16% | 24% | 2%
Cn1ccc2ncnc(Oc3ccc(NC(=O)Nc4cnn(C(C)(C)C)c4)c(Cl)c3)c21 | 18% | 0% | 16% | 65% | 35% | 70% | 0% | 4% | 78% | 0% | 30% | 26% | 0% | 0% | 0% | 10% | 12% | 0% | 4% | 0%
C[C@@H](Oc1cc(-n2cnc3ccc(-c4ccncc4)cc32)sc1C(N)=O)c1ccccc1Cl [GSK483724] | 78% | 0% | 0% | 35% | 9% | 23% | 56% | 0% | 7% | 32% | 0% | 23% | 31% | 0% | 10% | 44% | 24% | 21% | 0% | 0%
c1ccc(Oc2ccc(Nc3ccnc4ccc(-c5ccccn5)cc34)cc2)cc1 [GW407034] | 99.9% | 0% | 0% | 9% | 16% | 0% | 0% | 0% | 17% | 13% | 1% | 3% | 5% | 2% | 9% | 0% | 0% | 0% | 4% | 0%
CN(c1cccc(CNc2nc(Nc3ccc4c(c3)CC(=O)N4)ncc2C(F)(F)F)c1)S(C)(=O)=O | 0% | 0% | 84% | 80% | 93.9% | 76% | 0% | 0% | 28% | 1% | 93.3% | 82% | 87% | 0% | 0% | 15% | 0% | 10% | 16% | 2%
O=C(Nc1n[nH]c2cc(-c3ccco3)ccc12)C1CC1 [SB-737447] | 76% | 0% | 0% | 0% | 0% | 63% | 0% | 0% | 39% | 78% | 0% | 34% | 0% | 25% | 1% | 0% | 0% | 15% | 17% | 3%
Cn1ccc2ncnc(Oc3ccc(NC(=O)Nc4cncc(C(F)(F)F)c4)c(Cl)c3)c21 | 22% | 0% | 0% | 81% | 12% | 0% | 0% | 0% | 0% | 0% | 0% | 0% | 0% | 0% | 0% | 0% | 0% | 0% | 0% | 0%
CC(=O)Nc1nc2cnc(Nc3cc(NC(=O)c4cccc(CC(C)(C)C#N)c4)ccc3C)nc2s1 | 46% | 0% | 8% | 31% | 7% | 3% | 0% | 0% | 41% | 0% | 0% | 14% | 5% | 0% | 0% | 26% | 5% | 0% | 0% | 0%
COC(=O)c1cccc(NC(=O)NC2CCN(c3ccnc(NCc4ccc(F)cc4)n3)CC2)c1 [GSK1379860] | 8% | 0% | 0% | 0% | 0% | 0% | 45% | 0% | 9% | 0% | 0% | 0% | 0% | 12% | 0% | 31% | 0% | 0% | 0% | 0%
